The values below come from PubChem BioAssay (NCATS).

The structures appear in SMILES notation. “And” between values parts separate entries of the source, which are not always exact repeats. Equal values may be shown once. Inconclusive results are not listed. The source made the active and inactive calls. Unless noted, calls follow the shape of the dose curve; as a rule, active = well fitted curve in the direction sought with a large enough effect; inconclusive = small, poorly fitted or top-dose-only effect, or another doubt; inactive = no such curve, though single readings can be large; an effect the other way counts as inactive or inconclusive.

Experiment [1] in a line: Cell Viability - N2a (AID 540).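 Also: plate controls were DMSO alone for no effect and tamoxifen control for full effect; nearly all actives have a fitted effect of over 45% in size.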 The settings on record: N2a mouse neuroblastoma cell viability; activity change, negative = cytotoxicity: at 92.2 µM (top of the series). Put shortly:
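CellTiter-Glo ATP luminescence, read 20 min after reagent at room temperature, reported viability following 40 h compound treatment at 37 °C. N2a mouse neuroblastoma cells seeded 1500/well; Hill equation gave AC50.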

Experiment [2] can be described thus: Cell Viability - SH-SY5Y (AID 544).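 Also: cells exposed to compound for 40 hours; 0% = DMSO alone and -100% = 100 µM tamoxifen; nearly all actives have a fitted effect of over 55% in size.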 The following applies: SH-SY5Y neuroblastoma cell viability; viability change, negative = cytotoxic: at 92.2 µM (top of the series). Put shortly:
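Cytotoxicity measured via ATP-dependent luciferase luminescence (CellTiter-Glo) following 40 h, 37 °C exposure of 1500 SH-SY5Y cells per well. Concentration-response data were fitted with the standard Hill equation to give AC50.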

Experiment [3] can be described thus: Cell Viability - Renal Proximal Tubule (AID 545).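 Also: cells exposed to compound for 40 hours; 0% = DMSO only and -100% = 100 µM tamoxifen; nearly all actives have a fitted effect of over 40% in size.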 An outline of the steps:
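Viability taken as intracellular ATP (CellTiter-Glo luminescence) after 40 hr, 37 °C compound treatment of primary proximal tubule cells from rat kidney, 1000 cells/well; Hill-equation fits of qHTS concentration-response data gave AC50.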

Experiment [4] has as its target Cytochrome P450 3A4 (Homo sapiens) (UniProt P08684). Nature of the experiment: qHTS Assay for Inhibitors and Substrates of Cytochrome P450 3A4 (AID 884). Also: % is scaled to controls: 0 for no effect and ±100 for the full control effect; nearly all actives have a fitted effect of over 50% in size. Put shortly:
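Luminescent readout of luciferin produced by CYP3A4 (20 nM) dealkylation of Luciferin-PPXE, 25 uM (its KM). NADPH-driven reaction ran 60 min at RT after 10 min compound preincubation; data scaled to 57 uM ketoconazole as 100% inhibition.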

The nature of experiment [5]: Cell Viability - LYMP2-001 (AID 921).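 Also: 0% = DMSO only and full inhibition = tetraoctylammonium bromide control wells; nearly all actives have a fitted effect of over 70% in size.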 An outline of the steps: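 Cellular ATP loss read by luciferase luminescence after 24 h compound exposure at 37 C in complete medium. LYMP2-001 lymphoblastoid cells, 2500/well; qHTS concentration-response data fitted with Hill equation for AC50.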
A short description of experiment [6]: Cell Viability - LYMP2-003 (AID 965).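 Also: cells exposed to compounds for 24 h before reading; 0% = DMSO only and full effect = 92 µM tetraoctylammonium bromide; nearly all actives have a fitted effect of over 50% in size.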 Put shortly:
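CellTiter-Glo luminescence quantified ATP loss after 24 h compound treatment of LYMP2-003 lymphoblastoid cells at 37 C. Titration series were fitted with the standard Hill equation to give AC50.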

Experiment [7] can be described thus: Cell Viability - LYMP2-015 (AID 971).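 Also: 0% = DMSO only and full effect = 92 µM tetraoctylammonium bromide; nearly all actives have a fitted effect of over 55% in size.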 An outline of the steps:
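Cytotoxicity readout: decrease in intracellular ATP (CellTiter-Glo luminescence) in 2500 LYMP2-015 lymphoblastoid cells/well after 24 h compound exposure at 37 C. Concentration-response data fitted with the standard Hill equation to give AC50.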

Experiment [8] is described as follows: Cell Viability - LYMP2-019 (AID 973).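 Also: 0% = DMSO alone and full effect = 92 µM tetraoctylammonium bromide; nearly all actives have a fitted effect of over 55% in size.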 An outline of the steps:
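AC50 values come from Hill-equation fits of luminescent intracellular ATP (CellTiter-Glo, 30 min, room temperature) following 24 h compound exposure at 37 C. Cells: LYMP2-019 lymphoblastoid line, 2500 per well, in complete culture medium.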

Experiment [9] can be described thus: Cell Viability - LYMP2-002 (AID 977).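 Also: plate controls were DMSO only for no effect and 92 µM tetraoctylammonium bromide for full effect.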 Put shortly: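 Human lymphoblastoid cells (2500/well) in complete medium were preincubated 5 hr at 37 C, then exposed to compounds for 24 hr at 37 C. Intracellular ATP was read by CellTiter-Glo luminescence; AC50 came from Hill-equation concentration-response fits.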
A short description of experiment [10]: Cell Viability - LYMP2-008 (AID 980). Also: % is scaled to controls: 0 for no effect and ±100 for the full control effect; nearly all actives have a fitted effect of over 60% in size. Put shortly:
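Cytotoxicity determined from ATP-dependent luciferase luminescence (CellTiter-Glo) following 24 h compound exposure of human lymphoblastoid LYMP2-008 cells at 37 C. Concentration-response data fitted to the Hill equation to give AC50.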

Experiment [11] can be described thus: Cell Viability - LYMP2-010 (AID 981). Also: % is scaled to controls: 0 for no effect and ±100 for the full control effect; nearly all actives have a fitted effect of over 55% in size. An outline of the steps:
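CellTiter-Glo ATP luminescence measured cytotoxicity after 24 h compound exposure at 37 C. LYMP2-010 cells were seeded at 2500/well, with tetraoctylammonium bromide as control; concentration-response curves gave AC50 values by the Hill equation.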

Experiment [12] is described as follows: Cell Viability - LYMP2-012 (AID 982).
A short description of experiment [13]: Cell Viability - LYMP2-020 (AID 986). An outline of the steps:
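Cytotoxicity in qHTS format: luminescent ATP readout from CellTiter-Glo after 24 h compound exposure at 37 C in complete medium. LYMP2-020 lymphoblastoid cells were seeded at 2500/well; concentration-response data fitted to the Hill equation for AC50.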

Experiment [14] in a line: Cell Viability - LYMP2-022 (AID 987). Put shortly: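 Cytotoxicity read as decreased cellular ATP (CellTiter-Glo luminescence, 30 min room temperature) after 24 hours compound exposure of 2500 lymphoblastoid LYMP2-022 cells/well at 37 C. Concentration-response data fitted with standard Hill equation for AC50.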
Experiment [15] can be described thus: Cell Viability - LYMP1-002 - Assay at 40 hr (AID 994).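 Also: 0% = DMSO only and full inhibition = 92 µM tetraoctylammonium bromide; nearly all actives have a fitted effect of over 60% in size.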 An outline of the steps:
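Cytotoxicity was read as loss of cellular ATP (CellTiter-Glo luminescence) after 40 hr compound exposure at 37 C of 2500 LYMP1-002 lymphoblastoid cells per well. Concentration-response data were fitted with the standard Hill equation to give AC50.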

Experiment [16] can be described thus: qHTS assay for small molecule agonists of retinoid X receptor alpha signaling (AID 588544). The following applies: HEK293T RXRa-UAS-bla, beta-lactamase reporter, 18 h; 530 nm emission.
Experiment [17] can be described thus: qHTS assay for small molecule antagonists of retinoid X receptor alpha signaling (AID 588546; active = well fitted inhibition curve with a large enough effect in the signal ratio, with a control signal flat, not every such curve was filed as active; the % refers to the signal ratio;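 also: cells stimulated with 9-cis-retinoic acid as agonist; % is scaled to controls: 0 for no effect and ±100 for the full control effect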). The following applies: HEK293T RXRa-UAS-bla, beta-lactamase ratio, antagonist mode; measured here: W530 green channel, cytotoxicity proxy. Put shortly:
(§1)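 Beta-lactamase reporter inhibition, read as CCF4 fluorescence ratio (ex 405, em 460/530 nm) after 2 h at RT. HEK293T UAS-bla cells, 2500/well, were stimulated with 9-cis-RA at 500 or 100 nM final alongside test compound for 18 h at 37 C.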

The target in experiment [18] is Retinoic acid receptor RXR-alpha (Homo sapiens) (UniProt P19793). The experiment is described as above. The settings on record: HEK293T RXRa-UAS-bla, beta-lactamase ratio, antagonist mode. An outline of the steps:
as §1

The target in experiment [19] is Tumor necrosis factor (Homo sapiens) (UniProt P01375). As to the kind of experiment: qHTS assay to identify small molecules that stimulate Tumor Necrosis Factor-alpha (TNF-alpha) secretion (AID 651757; active = well fitted curve in the direction sought with a large enough effect in the signal ratio; the % refers to the signal ratio; also: 0% is about no effect). An outline of the steps: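 Secreted TNF-alpha quantified by TR-FRET sandwich of two labeled anti-TNF-alpha antibodies, incubated 3 hr at room temperature. Preceded by 17 hr, 37 C compound treatment of THP-1 cells at 3000 cells/well.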

Experiment [20] is described as follows: qHTS assay for small molecule antagonists of the retinoid-related orphan receptor gamma (ROR-gamma) signaling pathway - cell viability counter screen (AID 720652; active = well fitted curve in the direction sought with a large enough effect in the repeat runs; an effect the other way counts as inactive or inconclusive;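 also: CHO reporter cells with doxycycline-induced ROR-gamma expression; compound exposure lasted 16 hr before ATP read; % is scaled to controls: 0 for no effect and ±100 for the full control effect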). Put shortly:
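Cytotoxicity counter screen: intracellular ATP (CellTiter-Glo luminescence) measured in the doxycycline-induced CHO RORE-luciferase reporter line after 16 hr compound exposure at 37 C, 5% CO2.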

Chain of Retinoic acid receptor RXR-alpha (Homo sapiens) (P19793 whole entry, looked up): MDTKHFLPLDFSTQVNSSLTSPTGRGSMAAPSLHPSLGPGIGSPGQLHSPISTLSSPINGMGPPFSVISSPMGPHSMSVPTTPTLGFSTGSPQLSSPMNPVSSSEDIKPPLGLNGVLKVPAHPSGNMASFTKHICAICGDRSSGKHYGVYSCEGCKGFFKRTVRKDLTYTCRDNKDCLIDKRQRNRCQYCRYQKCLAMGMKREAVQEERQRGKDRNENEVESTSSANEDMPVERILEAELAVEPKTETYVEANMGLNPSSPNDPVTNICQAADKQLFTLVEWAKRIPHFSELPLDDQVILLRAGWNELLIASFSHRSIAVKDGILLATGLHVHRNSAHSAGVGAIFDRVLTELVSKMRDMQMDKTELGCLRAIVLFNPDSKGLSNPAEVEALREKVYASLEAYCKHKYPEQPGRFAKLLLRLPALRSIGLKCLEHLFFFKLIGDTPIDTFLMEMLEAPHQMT
Chain of Cytochrome P450 3A4 (Homo sapiens) (P08684 whole entry, looked up): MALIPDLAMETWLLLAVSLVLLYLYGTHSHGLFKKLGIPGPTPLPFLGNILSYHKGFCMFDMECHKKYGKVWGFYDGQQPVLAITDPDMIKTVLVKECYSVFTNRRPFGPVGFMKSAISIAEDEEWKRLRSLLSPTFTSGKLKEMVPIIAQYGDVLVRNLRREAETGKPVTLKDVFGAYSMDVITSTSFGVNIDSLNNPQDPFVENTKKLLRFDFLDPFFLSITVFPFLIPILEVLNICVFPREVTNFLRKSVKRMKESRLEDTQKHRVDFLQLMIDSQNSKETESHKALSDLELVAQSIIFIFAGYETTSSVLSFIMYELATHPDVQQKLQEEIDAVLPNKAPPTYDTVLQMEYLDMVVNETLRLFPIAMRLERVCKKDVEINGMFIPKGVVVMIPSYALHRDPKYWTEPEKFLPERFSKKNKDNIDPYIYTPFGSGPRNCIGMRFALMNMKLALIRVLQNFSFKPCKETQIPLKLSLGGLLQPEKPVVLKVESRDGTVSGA
Chain of Tumor necrosis factor (Homo sapiens) (P01375 whole entry, looked up): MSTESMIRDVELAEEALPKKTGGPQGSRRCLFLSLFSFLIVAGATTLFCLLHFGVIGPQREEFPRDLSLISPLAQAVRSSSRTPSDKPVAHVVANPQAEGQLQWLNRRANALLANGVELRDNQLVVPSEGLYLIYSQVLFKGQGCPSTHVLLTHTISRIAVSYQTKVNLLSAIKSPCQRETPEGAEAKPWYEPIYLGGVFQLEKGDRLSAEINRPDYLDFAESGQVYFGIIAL

In the case of `Clc1ccc(Cl)c(Cl)c1`, the Potency entry in experiment [1], in experiment [2], in experiment [4], in [5], in experiment [6] and in [7] was “inactive” in each case. The Potency result in experiment [8], in [9], in experiment [10], in [11], in [12] and in experiment [13] was “inactive” in each case. Moreover, the Potency result in experiment [14], in experiment [15] and in experiment [20] was “inactive” throughout. Also, the compound was classed as inactive in experiment [3] and in [19]. Moreover, the max response in experiment [16] is -7.44% and -24%; in experiment [17], 10.3% and -7.29%; in experiment [18] it was 7.63% (inactive) and -21.3% (inactive).
On to `CCOC(=O)CC(SP(=O)(OC)OC)C(=O)OCC` (stereo not drawn), for which the Potency result in [1], in experiment [5], in experiment [6], in experiment [7], in experiment [8] and in experiment [9] was “inactive” throughout. Moreover, the Potency result in experiment [10], in [11], in experiment [12], in experiment [13], in experiment [14] and in experiment [15] was “inactive” each time. Further, in experiment [20], the Potency result is “inactive”. In addition, the call in experiment [3] and in experiment [19] was inactive. The max response is 9.41% and -5.43% in experiment [16]; 7.78% and 5.62% in experiment [17]; -24.2% (inactive) and 2.64% (inactive) in experiment [18].
In the case of `CCCCOC(C)=O`, the Potency result in experiment [1], in experiment [2], in [4], in [5], in [6] and in experiment [7] was “inactive” each time. Besides, the Potency entry in [8], in [9], in experiment [10], in experiment [11], in experiment [12] and in [13] was “inactive” throughout. For the same compound, the Potency result in experiment [14], in [15] and in experiment [20] was “inactive” in each case. Also, the compound was classed as inactive in experiment [3] and in experiment [19]. Also, the results for the max response in experiment [16], in experiment [17] and in [18] were 6.81%, -8.9% and 10.8% (inactive), respectively.
Turning to `Nc1ncc([N+](=O)[O-])s1`, the Potency result in experiment [1], in experiment [2], in [4], in experiment [5], in experiment [6] and in [7] was “inactive” each time. In addition, the Potency result in [8], in [9], in [10], in experiment [11], in [12] and in experiment [13] was “inactive” in each case. For the same compound, the Potency entry in experiment [14], in experiment [15] and in experiment [20] was “inactive” in each case. Moreover, the outcome in experiment [3] and in [19] was inactive. Further, the max response is 0.224% in experiment [16], -7.58% in experiment [17] and 20% (inactive) in [18].
Take `O=[N+]([O-])c1ccccc1-c1ccccc1`: the Potency entry in experiment [1], in [2], in experiment [4], in [5], in [6] and in experiment [7] was “inactive” in each case. The Potency result in [8], in experiment [9], in [10], in [11], in experiment [12] and in [13] was “inactive” throughout. In addition, the Potency entry in [14], in [15] and in experiment [20] was “inactive” each time. Moreover, the result in experiment [3] and in experiment [19] was inactive. Further, the max response in [16] is -6.95%; in experiment [17], -2.63%; in [18] it was 0.902% (inactive).
For `CCC/C=N/O`, the Potency entry in experiment [1], in [2], in experiment [4], in experiment [5], in [6] and in experiment [7] was “inactive” each time. Also, the Potency entry in experiment [8], in [9], in experiment [10], in experiment [11], in [12] and in experiment [13] was “inactive” each time. In addition, the Potency entry in [14], in experiment [15] and in experiment [20] was “inactive” throughout. Moreover, the outcome in experiment [3] and in [19] was inactive. Also, the results for the max response in [16], in experiment [17] and in experiment [18] were -21.6%, -10.3% and -0.259% (inactive), respectively.
For the compound `CCOC(=O)CBr`, the Potency entry in experiment [1], in experiment [2], in experiment [4], in experiment [5], in experiment [6] and in experiment [7] was “inactive” throughout. Further, the Potency entry in experiment [8], in experiment [9], in [10], in [11], in [12] and in experiment [13] was “inactive” in each case. Besides, the Potency result in [14], in experiment [15] and in experiment [20] was “inactive” each time. The compound was classed as inactive in experiment [3] and in [19]. In addition, the results for the max response in experiment [16], in experiment [17] and in experiment [18] were 8.56%, -3.97% and -3.36% (inactive), respectively.
